Source: PubChem BioAssay (Tox21)
“And” between values parts separate entries of the source, which are not always exact repeats. Equal entries are not always repeated. Results filed as inconclusive are left out. A call without a number means that no potency is given here. Where a structure was tested more than once in an assay, its records may differ in their call. The source made the active and inactive calls. Unless noted, the call rests on the fitted dose curve.

Test: qHTS assay to identify small molecule agonists of H2AX - cell viability counter screen (AID 1224847); further: nearly all actives have a fitted effect of over 30% in size;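 on activity change, negative = cytotoxicity: wild-type CHO-K1 cells; top concentration of the series differs between compounds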
Details: CHO-K1 viability, CellTiter-Glo luminescence, 3 h; series mostly up to 154 µM; activity change, negative = cytotoxicity: at the top concentration
Method in brief: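 Cells plated first: CHO-K1, 1000 per well in 10% FBS medium, incubated overnight at 37C. Then 15-point compound titration added (final DMSO 0.76%) for 3 hr. Finally CellTiter-Glo added and luminescence read.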
Potency means the concentration at half of the fitted maximal effect.

**Q.** Which “activity change, negative = cytotoxicity” value does the source give for `CCCCC(CC)COC(=O)C(C#N)=C(c1ccccc1)c1ccccc1` (stereo not given) here?
**A.** -12.6% [at 70.9 µM] (inactive)

**Q.** For `OCCOCCOCCO`, which Potency is on record?
**A.** inactive

**Q.** With `CC(C)CC(=O)CC(C)C` as the compound, how does the Potency read?
**A.** inactive

**Q.** Which Potency does the source give for `Nc1cc([N+](=O)[O-])ccc1O` here?
**A.** inactive

**Q.** For `Cc1cccc(O)c1`, which Potency is on record?
**A.** inactive

**Q.** For `CCC(O)OC(O)CC` (stereo not given), which Potency is on record?
**A.** inactive

**Q.** For `CCCCCCCCCCCCCCCO`, which Potency is on record?
**A.** inactive

**Q.** For `O=C(CC(C(=O)OC1CCCCC1)S(=O)(=O)O)OC1CCCCC1` (stereo not given), which Potency is on record?
**A.** inactive

**Q.** Which Potency does the source give for `C[C@H]1C[C@@H]2[C@H]([C@@H](O)C[C@@]3(C)[C@H]2CC[C@]3(O)C(=O)CO)[C@@]2(C)C=CC(=O)C=C12` here?
**A.** inactive

**Q.** Which Potency does the source give for `N[C@@H](Cc1cc(I)c(Oc2cc(I)c(O)c(I)c2)c(I)c1)C(=O)O` here?
**A.** inactive

**Q.** For `O=C(Oc1ccccc1)c1ccccc1`, which Potency is on record?
**A.** inactive

**Q.** Which Potency does the source give for `CCc1cccc(C)c1N` here?
**A.** inactive

**Q.** Which Potency does the source give for `ON=C1CCCCC1` here?
**A.** inactive

**Q.** With `Fc1ccc(Br)cc1` as the compound, how does the Potency read?
**A.** inactive

**Q.** Which Potency does the source give for `CCCCCCCCCCCCc1ccccc1` here?
**A.** inactive

**Q.** Which Potency does the source give for `CCCCCC1=CCCC1=O` here?
**A.** inactive

**Q.** For `CC(C)(N)CO`, which Potency is on record?
**A.** inactive

**Q.** Which “activity change, negative = cytotoxicity” value does the source give for `OCC(CO)(CBr)CBr` here?
**A.** -0.89% (inactive)

**Q.** Which Potency does the source give for `CC(=O)CC(=O)Nc1ccccc1C` here?
**A.** inactive

**Q.** Which Potency does the source give for `CCC(O)OCCCOC` (stereo not given) here?
**A.** inactive

**Q.** With `O=c1[nH]nnc2ccccc12` as the compound, how does the Potency read?
**A.** inactive

**Q.** For `OC[C@H]1O[C@@](CO)(O[C@H]2O[C@H](CO)[C@@H](O)[C@H](O)[C@H]2O)[C@@H](O)[C@@H]1O`, which Potency is on record?
**A.** inactive

**Q.** With `COS(C)(=O)=O` as the compound, how does the Potency read?
**A.** inactive

**Q.** For `COCCCOc1ccnc(CS(=O)c2nc3ccccc3[nH]2)c1C` (stereo not given), which “activity change, negative = cytotoxicity” value is on record?
**A.** 0.415% [at 70.9 µM] (inactive)

**Q.** Which “activity change, negative = cytotoxicity” value does the source give for `O=P(OC(CCl)CCl)(OC(CCl)CCl)OC(CCl)CCl` here?
**A.** 0.0115% (inactive)

**Q.** With `COc1ccc(Nc2ccccc2)c(C)c1` as the compound, how does the Potency read?
**A.** inactive and 101 µM (active)

**Q.** Which Potency does the source give for `CC1=C(C)S(=O)(=O)CCS1(=O)=O` here?
**A.** inactive

**Q.** Which Potency does the source give for `C=C(C)C(=O)O[C@H]1C[C@@H]2CC[C@@]1(C)C2(C)C` here?
**A.** inactive

**Q.** For `CN(C)CCOCCN(C)C`, which Potency is on record?
**A.** inactive

**Q.** Which Potency does the source give for `CN(C)CCCN` here?
**A.** inactive

**Q.** With `Nc1ccccc1[N+](=O)[O-]` as the compound, how does the Potency read?
**A.** inactive

**Q.** For `O=C(O)c1ccccc1C(c1ccc(O)cc1)c1ccc(O)cc1`, which Potency is on record?
**A.** inactive

**Q.** Which Potency does the source give for `CC[C@H](C)C(=O)O[C@H]1C[C@@H](C)C=C2C=C[C@H](C)[C@H](CC[C@@H]3C[C@@H](O)CC(=O)O3)[C@H]21` here?
**A.** 115 µM (active) and inactive

**Q.** Which Potency does the source give for `O=C(O)CCCC[C@@H]1SC[C@@H]2NC(=O)N[C@@H]21` here?
**A.** inactive

**Q.** With `CCCCC(CC)COC(=O)CS` (stereo not given) as the compound, how does the Potency read?
**A.** inactive

**Q.** With `CSCCC=O` as the compound, how does the Potency read?
**A.** inactive

**Q.** Which “activity change, negative = cytotoxicity” value does the source give for `c1ccc2c(c1)ccc1ccccc12` here?
**A.** -1.3% (inactive)

**Q.** For `Cc1cccnc1`, which Potency is on record?
**A.** inactive

Test: qHTS assay to identify small molecule antagonists of the estrogen related receptor (ERR) signaling pathway from Tox21 library (AID 1224848; active means well fitted inhibition curve with a large enough effect in the repeat runs; further: nearly all actives have a fitted effect of over 50% in size)
Details: ERR reporter cell line, luciferase antagonist mode, 18 h; series mostly up to 92.4 µM; activity, negative = inhibition: at the top concentration
Method in brief: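 Tox21 10K compounds in DMSO tested for ERR pathway antagonism in NTP's ERR cell line; 18 h, 37 C exposure; ONE-Glo luminescence.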

**Q.** For `CCCCC(CC)COC(=O)C(C#N)=C(c1ccccc1)c1ccccc1` (stereo not given), which Potency is on record?
**A.** 23.7 µM (active)

**Q.** With `OCCOCCOCCO` as the compound, how does the Potency read?
**A.** inactive

**Q.** For `CC(C)CC(=O)CC(C)C`, which Potency is on record?
**A.** inactive

**Q.** Which Potency does the source give for `Nc1cc([N+](=O)[O-])ccc1O` here?
**A.** inactive

**Q.** With `Cc1cccc(O)c1` as the compound, how does the Potency read?
**A.** inactive

**Q.** Which Potency does the source give for `CCC(O)OC(O)CC` (stereo not given) here?
**A.** inactive

**Q.** Which Potency does the source give for `CCCCCCCCCCCCCCCO` here?
**A.** inactive

**Q.** With `O=C(CC(C(=O)OC1CCCCC1)S(=O)(=O)O)OC1CCCCC1` (stereo not given) as the compound, how does the Potency read?
**A.** inactive

**Q.** For `C[C@H]1C[C@@H]2[C@H]([C@@H](O)C[C@@]3(C)[C@H]2CC[C@]3(O)C(=O)CO)[C@@]2(C)C=CC(=O)C=C12`, which Potency is on record?
**A.** inactive

**Q.** For `N[C@@H](Cc1cc(I)c(Oc2cc(I)c(O)c(I)c2)c(I)c1)C(=O)O`, which Potency is on record?
**A.** inactive

**Q.** Which Potency does the source give for `O=C(Oc1ccccc1)c1ccccc1` here?
**A.** inactive

**Q.** With `CCc1cccc(C)c1N` as the compound, how does the Potency read?
**A.** inactive

**Q.** Which Potency does the source give for `ON=C1CCCCC1` here?
**A.** inactive

**Q.** For `Fc1ccc(Br)cc1`, which Potency is on record?
**A.** inactive

**Q.** For `CCCCCCCCCCCCc1ccccc1`, which Potency is on record?
**A.** inactive

**Q.** Which Potency does the source give for `CC(C)(N)CO` here?
**A.** inactive

**Q.** With `OCC(CO)(CBr)CBr` as the compound, how does the Potency read?
**A.** inactive

**Q.** Which Potency does the source give for `CC(=O)CC(=O)Nc1ccccc1C` here?
**A.** inactive

**Q.** For `CCC(O)OCCCOC` (stereo not given), which Potency is on record?
**A.** inactive

**Q.** Which Potency does the source give for `O=c1[nH]nnc2ccccc12` here?
**A.** inactive

**Q.** For `OC[C@H]1O[C@@](CO)(O[C@H]2O[C@H](CO)[C@@H](O)[C@H](O)[C@H]2O)[C@@H](O)[C@@H]1O`, which Potency is on record?
**A.** inactive

**Q.** For `COS(C)(=O)=O`, which Potency is on record?
**A.** inactive

**Q.** With `COCCCOc1ccnc(CS(=O)c2nc3ccccc3[nH]2)c1C` (stereo not given) as the compound, how does the “activity, negative = inhibition” value read?
**A.** 12.1% [at 42.5 µM] (inactive)

**Q.** For `O=P(OC(CCl)CCl)(OC(CCl)CCl)OC(CCl)CCl`, which Potency is on record?
**A.** 48.3 µM (active) and 54.5 µM (active)

**Q.** For `COc1ccc(Nc2ccccc2)c(C)c1`, which Potency is on record?
**A.** inactive

**Q.** With `CC1=C(C)S(=O)(=O)CCS1(=O)=O` as the compound, how does the Potency read?
**A.** inactive

**Q.** Which Potency does the source give for `C=C(C)C(=O)O[C@H]1C[C@@H]2CC[C@@]1(C)C2(C)C` here?
**A.** 4.83 µM (active) and inactive

**Q.** With `CN(C)CCOCCN(C)C` as the compound, how does the Potency read?
**A.** inactive

**Q.** With `CN(C)CCCN` as the compound, how does the Potency read?
**A.** inactive

**Q.** Which Potency does the source give for `Nc1ccccc1[N+](=O)[O-]` here?
**A.** inactive

**Q.** With `O=C(O)c1ccccc1C(c1ccc(O)cc1)c1ccc(O)cc1` as the compound, how does the Potency read?
**A.** inactive

**Q.** With `CC[C@H](C)C(=O)O[C@H]1C[C@@H](C)C=C2C=C[C@H](C)[C@H](CC[C@@H]3C[C@@H](O)CC(=O)O3)[C@H]21` as the compound, how does the Potency read?
**A.** inactive

**Q.** With `O=C(O)CCCC[C@@H]1SC[C@@H]2NC(=O)N[C@@H]21` as the compound, how does the Potency read?
**A.** inactive

**Q.** For `CCCCC(CC)COC(=O)CS` (stereo not given), which “activity, negative = inhibition” value is on record?
**A.** -0.584% (inactive)

**Q.** With `CSCCC=O` as the compound, how does the Potency read?
**A.** inactive

**Q.** Which Potency does the source give for `c1ccc2c(c1)ccc1ccccc12` here?
**A.** 47.2 µM (active) and 24.3 µM (active)

**Q.** For `Cc1cccnc1`, which Potency is on record?
**A.** inactive
